From PubChem BioAssay (Tox21)
Inconclusive results are not listed. Activity calls are given as the source filed them. Unless noted, calls come from the whole dose curve; as a rule, active = well fitted curve in the direction sought with a large enough effect in the repeat runs; inconclusive = weak or mixed curves; inactive = no such curve, though single readings can be large; an effect the other way counts as inactive or inconclusive.

How the values were obtained:
[1] = biological target: Retinoic acid receptor RXR-alpha (Homo sapiens) (UniProt P19793); assay: qHTS assay to identify small molecule agonists of the RXR signaling pathway (AID 1159527; calls by dose curve; note: nearly all actives have a fitted effect of over 35% in size)
Sequence of Retinoic acid receptor RXR-alpha (Homo sapiens) (P19793 whole entry, looked up): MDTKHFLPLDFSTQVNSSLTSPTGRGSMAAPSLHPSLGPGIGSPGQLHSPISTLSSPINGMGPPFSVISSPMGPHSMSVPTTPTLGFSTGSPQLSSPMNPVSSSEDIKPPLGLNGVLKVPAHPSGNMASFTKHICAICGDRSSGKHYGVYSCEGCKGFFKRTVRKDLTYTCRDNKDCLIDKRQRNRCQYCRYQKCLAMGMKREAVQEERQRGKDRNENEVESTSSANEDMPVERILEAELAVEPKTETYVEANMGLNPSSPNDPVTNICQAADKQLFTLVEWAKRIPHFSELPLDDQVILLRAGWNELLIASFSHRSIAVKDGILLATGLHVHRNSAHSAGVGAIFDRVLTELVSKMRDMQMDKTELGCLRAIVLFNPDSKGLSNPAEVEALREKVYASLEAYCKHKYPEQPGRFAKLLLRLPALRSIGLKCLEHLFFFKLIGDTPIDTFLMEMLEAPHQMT
Method in brief: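 Agonist-mode beta-lactamase reporter assay: HEK 293T RXR-alpha-UAS-bla cells treated 16 hr at 37 C with compounds, 9-cis retinoic acid as positive control. LiveBLAzer FRET substrate, 405 nm excitation, 460/530 nm emission.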

[2] = qHTS assay to identify small molecule agonists of the RXR signaling pathway - cell viability counter screen (AID 1159529); note: nearly all actives have a fitted effect of over 50% in size
Method in brief: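 CellTiter-Glo luminescence gave viability in the wells also read for beta-lactamase. Cells (RXR-alpha-UAS-bla HEK 293T, 2% charcoal-stripped FBS medium) had 5 hr plating, then 16 hr compound exposure at 37 C; tetraoctyl ammonium bromide served as positive control.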

[3] = qHTS assay to identify small molecule antagonists of the retinoid acid receptor (RAR) signaling pathway - cell viability counter screen (AID 1159551); note: nearly all actives have a fitted effect of over 35% in size
Method in brief: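 Cells (C3RL4) are plated, incubated overnight, dosed with compound in DMSO, then given retinol at 1 uM final. After 6 h at 37 C, CellTiter-Glo is added and luminescence read following 30 min at room temperature.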

[4] = qHTS assay to identify small molecule antagonists of the retinoic acid receptor (RAR) signaling pathway (AID 1159552; note: nearly all actives have a fitted effect of over 50% in size)
Method in brief: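 Luminescent RARE reporter read-out in C3RL4 cells: 6 hr co-treatment at 37 C of test compounds with retinol at 1 uM final. Cells plated overnight beforehand; luciferase reagent incubated 30 min at room temperature before reading.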

[5] = qHTS assay to identify small molecule agonists of the retinoic acid receptor (RAR) signaling pathway (AID 1159553); conditions: C3RL4 RARE luciferase reporter, agonist, 6 h; activation: at 73.3 µM (top of the series)
Method in brief: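 Seed C3RL4 reporter cells at 1,000 per well and incubate overnight at 37 C. Add compounds in DMSO, incubate 6 hr. Add luciferase reagent, wait 30 min at room temperature, read luminescence.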

[6] = biological target: Luciferin 4-monooxygenase (Photinus pyralis) (UniProt P08659); assay: qHTS assay to identify small molecule inhibitors of firefly luciferase (AID 1224835); note: nearly all actives have a fitted effect of over 25% in size
Sequence of Luciferin 4-monooxygenase (Photinus pyralis) (P08659 whole entry, looked up): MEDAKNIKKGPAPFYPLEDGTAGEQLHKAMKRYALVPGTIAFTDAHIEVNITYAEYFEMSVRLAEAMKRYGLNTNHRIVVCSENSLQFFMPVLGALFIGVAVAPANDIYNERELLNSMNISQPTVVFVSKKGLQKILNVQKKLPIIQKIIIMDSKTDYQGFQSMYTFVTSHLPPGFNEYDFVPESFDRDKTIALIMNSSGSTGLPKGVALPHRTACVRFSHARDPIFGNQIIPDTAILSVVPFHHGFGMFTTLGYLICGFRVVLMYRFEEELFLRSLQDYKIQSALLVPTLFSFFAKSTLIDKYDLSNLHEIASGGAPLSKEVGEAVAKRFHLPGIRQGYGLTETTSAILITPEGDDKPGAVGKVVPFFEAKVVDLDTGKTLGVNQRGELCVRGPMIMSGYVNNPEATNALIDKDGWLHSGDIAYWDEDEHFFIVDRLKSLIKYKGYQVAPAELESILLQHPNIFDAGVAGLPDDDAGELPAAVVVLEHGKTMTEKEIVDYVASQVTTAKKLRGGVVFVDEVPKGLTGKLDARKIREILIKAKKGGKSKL
Method in brief: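 Inhibition of purified Photinus luciferase is measured by luminescence. Substrate levels (D-luciferin, ATP) sit at their KM values. Each compound is tested in a concentration series.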

[7] = qHTS assay to identify small molecule antagonists of the constitutive androstane receptor (CAR) signaling pathway - cell viability counter screen (AID 1224837); note: nearly all actives have a fitted effect of over 45% in size
Method in brief: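 Viability was measured with CellTiter-Fluor in a HepG2 line carrying stably transfected hCAR and a CYP2B6-2.2kb construct. Cells were exposed for 23 hr at 37 C to 15 compound concentrations with 50 nM CITCO as agonist.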

[8] = qHTS assay to identify small molecule antagonists of the estrogen related receptor signaling pathway with the pleiotropic PPARgamma coactivator (PGC) from Tox21 10K library - cell viability counter screen (AID 1224840; active = well fitted cell-killing curve with a large enough effect in the repeat runs, not every such curve was filed as active; note: nearly all actives have a fitted effect of over 40% in size)
Method in brief: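 Multiplexed viability counter screen in the PGC/ERR cell line: cells treated with DMSO-dissolved compounds for 17.5 hours at 37 C, then viability measured as CellTiter-Fluor fluorescence.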

[9] = biological target: Thyrotropin receptor (Homo sapiens) (UniProt P16473); assay: qHTS assay to identify small molecule agonists of the thyroid stimulating hormone receptor (TSHR) signaling pathway (AID 1224843; calls by dose curve; note: nearly all actives have a fitted effect of over 45% in size)
Sequence of Thyrotropin receptor (Homo sapiens) (P16473 whole entry, looked up): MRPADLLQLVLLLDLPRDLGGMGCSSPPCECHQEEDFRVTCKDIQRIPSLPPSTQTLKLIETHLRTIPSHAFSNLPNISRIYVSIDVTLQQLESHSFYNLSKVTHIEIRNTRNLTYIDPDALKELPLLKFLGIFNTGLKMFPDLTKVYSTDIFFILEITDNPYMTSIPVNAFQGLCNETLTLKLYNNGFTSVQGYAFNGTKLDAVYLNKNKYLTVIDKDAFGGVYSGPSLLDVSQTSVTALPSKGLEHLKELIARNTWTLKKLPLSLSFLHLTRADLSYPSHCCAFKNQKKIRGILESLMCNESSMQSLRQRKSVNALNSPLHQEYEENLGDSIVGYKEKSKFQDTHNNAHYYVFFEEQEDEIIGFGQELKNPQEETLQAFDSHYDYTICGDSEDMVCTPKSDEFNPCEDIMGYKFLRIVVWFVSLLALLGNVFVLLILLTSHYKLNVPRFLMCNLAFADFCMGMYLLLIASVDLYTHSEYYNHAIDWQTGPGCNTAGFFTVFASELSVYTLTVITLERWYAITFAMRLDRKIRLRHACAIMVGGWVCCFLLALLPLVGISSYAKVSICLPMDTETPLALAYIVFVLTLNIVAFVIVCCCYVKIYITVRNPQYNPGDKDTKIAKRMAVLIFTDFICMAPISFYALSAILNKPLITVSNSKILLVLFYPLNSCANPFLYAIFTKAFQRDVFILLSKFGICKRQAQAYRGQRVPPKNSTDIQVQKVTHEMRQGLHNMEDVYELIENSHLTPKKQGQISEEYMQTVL
Method in brief: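 A cell-based cAMP HTRF format was run in TSHR-transfected HEK293 cells, 800 per well. Treatment: 30 min, room temperature. Detection: 1 h with labelled cAMP and anti-cAMP cryptate. Concentration-response over 15 points, three replicates.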

[10] = qHTS assay to identify small molecule agonists of the hypoxia (HIF-1) signaling pathway - cell viability counter screen (AID 1224844; calls by dose curve; note: nearly all actives have a fitted effect of over 50% in size)
Method in brief: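 Cytotoxicity was measured in parallel with the HRE-driven beta-lactamase readout: after 17 hrs of compound exposure at 37C, HRE-bla ME-180 cells received CellTiter-Glo and luminescence was recorded 30 min later.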

[11] = qHTS assay to identify small molecule agonists of H2AX (AID 1224845; active = well fitted activation curve with a large enough effect in the signal ratio in the repeat runs, not every such curve was filed as active; the % refers to the signal ratio)
Method in brief: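 Phospho-H2AX Ser139 measured by HTRF (ex 320 nm; em 665 and 620 nm) after 24 hr antibody incubation. Compounds, 15 concentrations, 0.76% DMSO, were applied to CHO-K1 cells for 3hr at 37C before lysis.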

[12] = qHTS assay to identify small molecule agonists of the hypoxia (HIF-1) signaling pathway (AID 1224846; active = well fitted activation curve with a large enough effect in the signal ratio in the repeat runs, not every such curve was filed as active; the % refers to the signal ratio)
Method in brief: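 Compounds from the Tox21 10K library, dissolved in DMSO, are tested for induction of a hypoxia response element–controlled beta-lactamase reporter in ME-180 cells. Exposure lasts 17 hrs at 37C after a 5 hr settling period, followed by CCF4-AM FRET substrate.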

[13] = qHTS assay to identify small molecule agonists of H2AX - cell viability counter screen (AID 1224847; calls by dose curve;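 note: wild-type CHO-K1 cells; top concentration of the series differs between compounds; nearly all actives have a fitted effect of over 30% in size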)
Method in brief: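 Counter-screen for viability: CellTiter-Glo ATP luminescence read after 3 h compound treatment (15-point titration, 0.76% DMSO final) of CHO-K1 cells at 37C, with 30 min room-temperature reagent incubation.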

[14] = qHTS assay to identify small molecule antagonists of the estrogen related receptor (ERR) signaling pathway from Tox21 library - cell viability counter screen (AID 1224834); note: nearly all actives have a fitted effect of over 30% in size
Method in brief: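 ERR cells, 2,000/well; 6 h settle at 37 C/5% CO2; pin-tool compound transfer in DMSO; 17.5 h at 37 C; CellTiter-Fluor, 30 min; fluorescence intensity.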

[15] = qHTS assay to identify small molecule agonists of the constitutive androstane receptor (CAR) signaling pathway - cell viability counter screen (AID 1224836); note: nearly all actives have a fitted effect of over 45% in size
Method in brief: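 Cell viability multiplexed with the CAR agonist screen: CellTiter-Fluor fluorescence after 23 hr at 37 C. HepG2-CYP2B6-hCAR cells got compounds at 15 concentrations with PK11195 at 0.75 uM final.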

[16] = biological target: Nuclear receptor subfamily 1 group I member 3 (Homo sapiens) (UniProt Q14994); assay: qHTS assay to identify small molecule antagonists of the constitutive androstane receptor (CAR) signaling pathway (AID 1224838);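 note: HepG2 cells stably expressing hCAR with CYP2B6 luciferase reporter stimulated by CITCO; nearly all actives have a fitted effect of over 40% in size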
Sequence of Nuclear receptor subfamily 1 group I member 3 (Homo sapiens) (Q14994 whole entry, looked up): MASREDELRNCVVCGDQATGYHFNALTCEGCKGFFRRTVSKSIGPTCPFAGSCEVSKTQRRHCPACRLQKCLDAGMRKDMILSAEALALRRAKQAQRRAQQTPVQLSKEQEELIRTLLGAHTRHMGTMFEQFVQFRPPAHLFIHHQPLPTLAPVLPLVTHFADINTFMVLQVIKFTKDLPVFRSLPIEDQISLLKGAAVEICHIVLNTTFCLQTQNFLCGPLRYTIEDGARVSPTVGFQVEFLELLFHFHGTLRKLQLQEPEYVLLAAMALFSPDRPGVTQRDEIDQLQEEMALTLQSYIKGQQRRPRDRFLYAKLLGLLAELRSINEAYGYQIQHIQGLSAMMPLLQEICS
Method in brief: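 Antagonist mode used CITCO at a final 50 nM to activate CAR in human hepatoma HepG2 cells carrying stable hCAR and a 2.2 kb CYP2B6 promoter-luciferase construct. Compounds were tested at 15 concentrations over 24 h, with luminescence as the end point.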

[17] = biological target: Nuclear receptor subfamily 1 group I member 3 (Homo sapiens) (UniProt Q14994); assay: qHTS assay to identify small molecule agonists of the constitutive androstane receptor (CAR) signaling pathway (AID 1224839); note: nearly all actives have a fitted effect of over 15% in size
Method in brief: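 Luminescent ONE-Glo read-out after 24 hr, 37 C exposure of double-stable HepG2-CYP2B6-hCAR reporter cells to a 15-point compound series, in the presence of 0.75 uM PK11195 (final).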

[18] = qHTS assay to identify small molecule antagonists of the estrogen related receptor signaling pathway with the pleiotropic PPARgamma coactivator (PGC) from Tox21 10K library (AID 1224841; call rule not given here; note: actives are mostly falling curves and most rising ones were filed inactive; nearly all actives have a fitted effect of over 50% in size)
Method in brief: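 Steps: plate 2,000 PGC/ERR cells per well; incubate 6 h at 37 C with 5% CO2; transfer compounds from DMSO stocks by pin tool; incubate 18 h at 37 C; add One-Glo; measure luminescence 30 min later.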

[19] = qHTS assay to identify small molecule agonists of the estrogen related receptor signaling pathway with the pleiotropic PPARgamma coactivator (PGC) from Tox21 10K library (AID 1224842); note: nearly all actives have a fitted effect of over 15% in size
Method in brief: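 Luminescence from One-Glo (30 min, room temperature) measured after PGC/ERR cells had 18 h at 37 C with pinned compound (23 nL in DMSO). Cells had been seeded at 2,000 per well and pre-incubated 6 h.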

[20] = qHTS assay to identify small molecule antagonists of the estrogen related receptor (ERR) signaling pathway from Tox21 library (AID 1224848); note: nearly all actives have a fitted effect of over 50% in size
Method in brief: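 ERR cell line, 2,000 cells/well. 6 h settle, then compound (DMSO) added; 18 h at 37 C; ONE-Glo luminescence after 30 min RT.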

Measured: Potency

Cc1cc(C)cc([N+](=O)[O-])c1
not listed: [14] | [15] | [16] | [17] | [18] | [19] | [20]
inactive: all other assays above

CCC(=O)c1ccc(O)cc1
not listed: [4] | [9] | [18] | [19] | [20]
inactive: all other assays above

CCCCOC(=O)C(C)OC(=O)CCC (centres undefined)
not listed: [14] | [16] | [17]
inactive: all other assays above

C[C@@H]1C[C@H]2[C@@H]3C[C@H](F)C4=CC(=O)C=C[C@]4(C)[C@@]3(F)[C@@H](O)C[C@]2(C)[C@@]1(O)C(=O)CO
not listed: [6] | [14] | [18]
inactive: all other assays above

CC(=O)N1CCN(c2ccc(O)cc2)CC1
not listed: [11] | [14] | [16] | [18] | [19] | [20]
inactive: all other assays above

CNC(=O)NC
not listed: [14] | [15] | [16] | [17] | [18] | [19] | [20]
inactive: all other assays above
